Results taken from PubChem BioAssay.
Calls of active or inactive are those of the source.

Each molecule was assayed on XIP peptide (Xip251-270) binding (assay: XIP fragment 251-270 binding compounds – biochemical, small-molecule microarray, fluorescence 635/667 nm, 0.1 µg/mL protein, primary screen (AID 1182)). Conditions: fluorescent protein binding, 635 nm, higher = more signal, called active from +8 up or from −8 down.

| Compound | composite z-score |
| --- | --- |
| [N-]=[N+]=Nc1ccccc1[C@@H]1OC(c2ccc(OCCCO)cc2)=N[C@]1(Cc1ccccc1)C(=O)N1CCOCC1 | 0.665 (inactive) |
| Cc1nc2cc(Br)ccc2c(=O)o1 | 0.312 (inactive) |
| CC1CC/C=C\[C@H]2OC34C=CCN(C(C)(C)C)C(=O)[C@H]3N(C(C)CO)C(=O)[C@@H]4C2C(=O)O1 (some centres undefined) | -0.323 (inactive) |
| C=CCOC(=O)[C@@H]1[C@H]2C(=O)O[C@H](c3ccccc3)[C@H](c3ccccc3)N2[C@H](c2ccc(OCCOC(=O)[C@H]3C[C@H]4C(=O)N5CCC[C@H]5C(=O)N4[C@H]3c3ccc(O)cc3)cc2)[C@@]12C(=O)Nc1ccc(I)cc12 | 1.93 (inactive) |
| C=C(/C(=C/C[C@H](OC(C)=O)c1ccccc1OCCO)c1cnc2ccccc2c1)C(C)C | 0.609 (inactive) |
| CCCCN1CC=CC23O[C@@H]4C=CCCOC(=O)C4[C@H]2C(=O)N(CCCCCCO)[C@@H]3C1=O (some centres undefined) | 0.249 (inactive) |
| COc1ccc(C#Cc2ccc3c(c2)[C@]2(C(=O)N3)[C@H](C(=O)NC[C@H](O)c3ccccc3)[C@H]3C(=O)O[C@H](c4ccccc4)[C@H](c4ccccc4)N3[C@@H]2c2ccc(O)cc2)cc1 | 0.627 (inactive) |
| O=C(c1ccccc1)N1C(=O)[C@]2(COC(c3ccc(OCCCO)cc3)=N2)Cc2ccccc21 | 0.819 (inactive) |

Each molecule was assayed on XIP peptide (Xip251-270) (assay: compounds binding XIP fragment 251-270 – biochemical, small-molecule microarray, fluorescence 635/667 nm, 0.5 µg/mL protein, primary screen (AID 1183)). Conditions: fluorescence 635 nm, higher = more signal.

| Compound | composite z-score |
| --- | --- |
| C=CCN1C(=O)[C@@]2(Cc3ccccc31)N=C(c1ccc(OCCCO)cc1)O[C@H]2c1ccccc1 | 0.801 |
| CC(C)C(O)C1C=CC2C(=O)N(c3ccccc3)C(=O)C2N1Nc1ccc([N+](=O)[O-])cc1 (centres undefined) | -0.266 |
| COC(=O)[C@H](Cc1ccccc1)N[C@@H](/C=C/C1CC1)[C@H](O)Cc1ccccc1 | -0.432 |
| O=C1O[C@H](c2ccccc2)[C@H](c2ccccc2)N2[C@H]1[C@@H](C(=O)N1CCCCCCC1)[C@]1(C(=O)Nc3ccc(C#CC4=CCCCC4)cc31)[C@H]2c1ccc(OCCO)cc1 | 0.77 |
| CCOC(=O)C[C@H]1[C@H](OC(=O)c2ccc(C(=O)c3ccccc3)cc2)[C@@H](NC(=O)c2ccccc2)c2cc(OCCCO)ccc2N1C(=O)Cc1ccc(OC)cc1 | 0.511 |
| COc1ccc([Si](C)(C)[C@H]2[C@H](CCO)O[C@@]3(C(=O)N(Cc4ccc(N(C=O)c5ccccc5)cc4)c4ccccc43)[C@@H]2C)cc1 | 0.282 |
| CC(C)c1ccc(NN2C(C(O)c3ccc(B(O)O)cc3)C=CC3C(=O)N(c4ccccc4)C(=O)C32)cc1 (centres undefined) | 0.665 |
| COc1ccc(CCNC(=O)[C@@]2(Sc3ccc(C)cc3)CC(=O)N(C3Cc4ccccc4C3)[C@@H]2c2ccc(CO)cc2I)cc1 | 0.81 |
| COCCOC(=O)N1C(=O)[C@@]2(c3ccccc31)[C@H](c1ccc(O)cc1)N1[C@H](c3ccccc3)[C@H](c3ccccc3)OC(=O)[C@H]1[C@@H]2C(=O)Nc1nc2ccccc2s1 | 0.78 |
| C=C(C(=O)CC[C@@H](OC(=O)c1cccnc1)c1ccccc1OCCO)C(C)C | 0.209 |
| NCCCCCNC(=O)[C@@H]1C[C@@H]2C(=O)N[C@@H](Cc3ccccc3)C(=O)N2[C@@H]1c1ccc(O)cc1 | 0.549 |
| CCCCCCc1nc(-c2ccc(OC)nc2)cc2c1[Si](C(C)C)(C(C)C)O[C@H]2c1ccccc1 | -0.487 |
| C[N+](C)(C)CCCCNC(=O)[C@@H]1C[C@@H]2C(=O)N[C@@H](Cc3ccccc3)C(=O)N2[C@@H]1c1cccc(OCCO)c1 | 0.645 |
| COc1cc2c(cc1O)C(c1cccs1)N(C)CC2 (centres undefined) | 0.594 |
| C[C@@]1([C@@H](NC(=O)c2ccc(-c3ccccc3)cc2)c2ccc(Cl)cc2)C[C@H]1C1CCCCC1 | 0.492 |
| Cc1ccc(S[C@]2(C(=O)O)CC(=O)N(C(C)C)[C@@H]2c2ccc(CO)cc2I)cc1 | 0.837 |
| CN1C(=O)C2C=CC(C(O)C3CC=CCC3)N(N(c3ccccc3)c3ccccc3)C2C1=O (centres undefined) | -0.283 |
| O=C1NC(=O)C2C1C=CC(C(O)c1cccs1)N2Nc1ccc(Cl)cc1Cl (centres undefined) | 0.554 |

| Compound | composite z-score |
| --- | --- |
| C=CCC(OC(C)=O)[C@@H]1[C@@H](N(Cc2ccc(-c3ccccc3)cc2)C(=O)Cc2ccc(OC)cc2)c2cc(OCCCO)ccc2N1C(=O)Cc1ccc2ccccc2c1 (some centres undefined) | -0.282 |
| CC(C)C[C@@H]1NC(=O)[C@@H]2C[C@H](C(=O)NCc3ccc(F)cc3)[C@H](c3cccc(OCCO)c3)N2C1=O | 0.421 |
| C=CCC(OC(C)=O)[C@@H]1[C@@H](N(Cc2ccc(-c3ccccc3)cc2)C(=O)c2cccc3ccccc23)c2cc(OCCCO)ccc2N1C(=O)c1ccc(-c2ccccc2)cc1 (some centres undefined) | -0.321 |
| CCCC[C@H]1OB(O)C[C@H]2C1=C(COC)Cn1c(=O)n(-c3ccccc3)c(=O)n12 | -0.305 |
| O=C1NC(=O)C2C1C=CC(C(O)c1cc(C(F)(F)F)cc(C(F)(F)F)c1)N2Nc1ccccn1 (centres undefined) | 0.797 |
| CC1CC/C=C\[C@H]2OC34C=CCN(Cc5ccccc5)C(=O)[C@H]3N(CCCO)C(=O)[C@@H]4C2C(=O)O1 (some centres undefined) | 0.737 |
| C=C(CC1([C@@H](NP(=O)(c2ccccc2)c2ccccc2)[C@H]2C[C@@H]2CCCC)CC1)c1ccccc1 | 0.143 |
| CC(C)N1C(=O)c2ccccc2[C@](C)(C(=O)NCCN2CCOCC2)[C@@H]1c1ccc(CO)cc1 | -0.119 |
| [N-]=[N+]=NCc1ccccc1[C@@H]1OC(c2ccc(OCCCO)cc2)=N[C@]1(Cc1ccccc1)C(=O)NCC(O)CO (some centres undefined) | -0.0063 |
| Cc1ccc(S[C@]2(C(=O)NCCCN(C)C)CC(=O)N(Cc3ccccc3C(F)(F)F)[C@@H]2c2ccc(CO)cc2)cc1 | -0.328 |
| [N-]=[N+]=Nc1ccccc1[C@@H]1OC(c2ccc(OCCCO)cc2)=N[C@]1(Cc1ccccc1)C(=O)N1CCOCC1 | 0.632 |
| Cc1nc2cc(Br)ccc2c(=O)o1 | 0.139 |
| CC1CC/C=C\[C@H]2OC34C=CCN(C(C)(C)C)C(=O)[C@H]3N(C(C)CO)C(=O)[C@@H]4C2C(=O)O1 (some centres undefined) | -1.08 |
| C=CCOC(=O)[C@@H]1[C@H]2C(=O)O[C@H](c3ccccc3)[C@H](c3ccccc3)N2[C@H](c2ccc(OCCOC(=O)[C@H]3C[C@H]4C(=O)N5CCC[C@H]5C(=O)N4[C@H]3c3ccc(O)cc3)cc2)[C@@]12C(=O)Nc1ccc(I)cc12 | 0.833 |
| C=C(/C(=C/C[C@H](OC(C)=O)c1ccccc1OCCO)c1cnc2ccccc2c1)C(C)C | -0.167 |
| CCCCN1CC=CC23O[C@@H]4C=CCCOC(=O)C4[C@H]2C(=O)N(CCCCCCO)[C@@H]3C1=O (some centres undefined) | 0.847 |
| COc1ccc(C#Cc2ccc3c(c2)[C@]2(C(=O)N3)[C@H](C(=O)NC[C@H](O)c3ccccc3)[C@H]3C(=O)O[C@H](c4ccccc4)[C@H](c4ccccc4)N3[C@@H]2c2ccc(O)cc2)cc1 | 0.624 |
| O=C(c1ccccc1)N1C(=O)[C@]2(COC(c3ccc(OCCCO)cc3)=N2)Cc2ccccc21 | 0.908 |
